Assay results reported in PubChem BioAssay (Tox21).
Where “and” joins values, the source holds several entries; their conditions need not be identical. Equal values may be shown once. Inconclusive results are not listed. A call without a number means that no potency is given here. Some compounds were tested as several samples or in several runs, with calls that do not always agree. Calls of active or inactive are those of the source. Unless noted, calls follow the shape of the full dose curve.

experiment: qHTS assay for small molecules that induce genotoxicity in human embryonic kidney cells expressing luciferase-tagged ATAD5 (AID 651632; active = well fitted activation curve with a large enough effect in the repeat runs; also: nearly all actives have a fitted effect of over 15% in size); details: HEK293T ATAD5-luciferase induction, 16 h; series mostly up to 83.3 µM
In short: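 ATAD5-luc HEK293T, 2,000 cells/well; cpd or DMSO pin-transferred; 16 hr, 37C/5% CO2; Amplite 30 min RT; luminescence.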

| SMILES | Potency |
| --- | --- |
| O=C1CCc2cc(OCCCCc3nnnn3C3CCCCC3)ccc2N1 | inactive |
| Cc1c(C)c2c(c(C)c1OC(=O)c1cccnc1)CC[C@@](C)(CCC[C@H](C)CCC[C@H](C)CCCC(C)C)O2 | inactive |
| Clc1ccnc(Cl)n1 | inactive |
| CNc1ccc([N+](=O)[O-])cc1 | inactive |
| CCOC(=O)c1ccc(C2CCC(NC[C@H](O)COc3ccc(O)c(NS(C)(=O)=O)c3)CC2)cc1 (some centres not stated) | inactive |
| Cc1ccc(O)c(O)c1 | inactive |
| CN1CCN2c3ccccc3Cc3ccccc3C2C1 (configuration not stated) | inactive |
| O=C(c1ccc(O)c(O)c1)c1ccc(O)cc1O | inactive |
| CC(C)(C)c1ccc(C(O)CCCN2CCC(C(O)(c3ccccc3)c3ccccc3)CC2)cc1 (configuration not stated) | inactive |
| CN1CCN(Cc2cc(-c3ccc4[nH]c(=O)oc4c3)co2)[C@@H](c2ccc(F)cc2)C1 | inactive |

experiment: qHTS assay for small molecule agonists of the p53 signaling pathway - cell viability (AID 651633); details: p53RE-bla HCT-116 viability, ATP luminescence, 16 h; series mostly up to 83.3 µM; also: nearly all actives have a fitted effect of over 30% in size; also: potency is read from the fitted curve at half-maximal effect
In short: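 p53RE-bla cells were treated with compound for 16 hours at 37 C. Cytotoxicity was then measured as CellTiter-Glo luminescence after 30 min at room temperature.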

| SMILES | Potency |
| --- | --- |
| CCCNCCC | inactive |
| CC(C(=O)O)c1ccc2c(c1)[nH]c1ccc(Cl)cc12 (configuration not stated) | inactive |
| O=C1CCc2ccc(OCCCCN3CCN(c4cccc(Cl)c4Cl)CC3)cc2N1 | 23.7 µM (active) |
| CC1(C)[C@@H](O)CC[C@]2(C)[C@H]3C(=O)C=C4[C@@H]5C[C@@](C)(C(=O)O)CC[C@]5(C)CC[C@@]4(C)[C@]3(C)CC[C@@H]12 | 23.7 µM (active) and inactive |
| CCc1cccc(CC)c1NC(=O)CN(CC(=O)O)CC(=O)O | inactive |
| CN1CCC[C@@H]1CCO[C@](C)(c1ccccc1)c1ccc(Cl)cc1 | inactive |
| O=c1oc2cc(O)ccc2c2oc3cc(O)ccc3c12 | inactive |
| CN(C)c1ccc(C(=C2C=CC(=[N+](C)C)C=C2)c2ccc(N(C)C)cc2)cc1 | 10.6 µM (active) and 9.64 µM (active) and 30.6 µM (active) |
| CCCCCCCCCCCCCC[N+](C)(C)Cc1ccccc1 | 23.7 µM (active) and 69.6 µM (active) |
| Oc1cc(Cl)cc(Cl)c1Cl | inactive |
| O=C1NC(=O)[C@@H]2CC=CC[C@H]12 | inactive |
| Cc1cc(=O)oc2cc(O)cc(O)c12 | inactive |
| Cc1cc(C(C#N)c2ccc(Cl)cc2)c(Cl)cc1NC(=O)c1cc(I)cc(I)c1O (configuration not stated) | 3.35 µM (active) |
| CC[C@H](C)COC(=O)/C=C/c1ccc(N=Cc2ccc(OC)cc2)cc1 | inactive |
| COC(C)=O | inactive |
| C/C=C/C=C/COC(=O)C(C)C | inactive |

experiment: qHTS assay for small molecules that induce genotoxicity in human embryonic kidney cells expressing luciferase-tagged ATAD5 - cell viability (AID 651634); details: HEK293T ATAD5-luc cells viability, CellTiter-Fluor, 15.5 h; series mostly up to 83.3 µM; also: nearly all actives have a fitted effect of over 25% in size; also: potency is read from the fitted curve at half-maximal effect
In short: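 Fluorescence from CellTiter-Fluor, reporting protease activity within live cells, served as the viability read-out. HEK293T cells carrying luciferase-tagged ATAD5 had been treated with compound for 15.5 hr at 37C.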

| SMILES | Potency |
| --- | --- |
| O=C1CCc2cc(OCCCCc3nnnn3C3CCCCC3)ccc2N1 | inactive |
| CCCNCCC | inactive |
| CC(C(=O)O)c1ccc2c(c1)[nH]c1ccc(Cl)cc12 (configuration not stated) | inactive |
| O=C1CCc2ccc(OCCCCN3CCN(c4cccc(Cl)c4Cl)CC3)cc2N1 | inactive |
| COC(=O)C1=C(C)NC(C)=C(C(=O)OCCN2CCN(C(c3ccccc3)c3ccccc3)CC2)C1c1cccc([N+](=O)[O-])c1 (configuration not stated) | 11.9 µM (active) |
| C#C[C@]1(OC(C)=O)CC[C@H]2[C@@H]3CCC4=C[C@@H](OC(C)=O)CC[C@@H]4[C@H]3CC[C@@]21C | inactive |
| Nc1nc(-c2ccccc2)cs1 | inactive |
| CC1(C)[C@@H](O)CC[C@]2(C)[C@H]3C(=O)C=C4[C@@H]5C[C@@](C)(C(=O)O)CC[C@]5(C)CC[C@@]4(C)[C@]3(C)CC[C@@H]12 | inactive |
| COc1cccc2c1C(=O)c1c(O)c3c(c(O)c1C2=O)C[C@@](O)(C(C)=O)C[C@@H]3O[C@H]1C[C@H](N)[C@H](O)[C@H](C)O1 | 9.44 µM (active) and 30.8 µM (active) |
| CCc1cccc(CC)c1NC(=O)CN(CC(=O)O)CC(=O)O | inactive |
| Cc1c(C)c2c(c(C)c1OC(=O)c1cccnc1)CC[C@@](C)(CCC[C@H](C)CCC[C@H](C)CCCC(C)C)O2 | inactive |
| CN1CCC[C@@H]1CCO[C@](C)(c1ccccc1)c1ccc(Cl)cc1 | inactive |
| O=c1oc2cc(O)ccc2c2oc3cc(O)ccc3c12 | inactive |
| Clc1ccnc(Cl)n1 | inactive |
| O=C1c2ccccc2C(=O)N1SC1CCCCC1 | inactive |
| CNc1ccc([N+](=O)[O-])cc1 | 61.3 µM (active) |

| SMILES | Potency |
| --- | --- |
| CCOC(=O)c1ccc(C2CCC(NC[C@H](O)COc3ccc(O)c(NS(C)(=O)=O)c3)CC2)cc1 (some centres not stated) | inactive |
| CN(C)c1ccc(C(=C2C=CC(=[N+](C)C)C=C2)c2ccc(N(C)C)cc2)cc1 | 11.9 µM (active) and 21.6 µM (active) and 24.3 µM (active) |
| CCC(C)[O-].CCC(C)[O-].CCOC(=O)/C=C(/C)[O-].[Al+3] | inactive |
| CCCCCCCCCCCCCC[N+](C)(C)Cc1ccccc1 | 69.6 µM (active) |
| C#C[C@]1(O)CC[C@H]2[C@@H]3[C@H](C)CC4=C(CCC(=O)C4)[C@H]3CC[C@@]21C | inactive |
| Nc1cc(Cl)c(O)c(Cl)c1 | inactive |
| Cc1ccc(O)c(O)c1 | inactive |
| Cc1ccc(C)cc1 | inactive |
| CN1CCN2c3ccccc3Cc3ccccc3C2C1 (configuration not stated) | inactive |
| O=C1NC(=O)[C@@H]2CC=CC[C@H]12 | inactive |
| Cc1cc(=O)oc2cc(O)cc(O)c12 | inactive |
| CC[C@H](C)COC(=O)/C=C/c1ccc(N=Cc2ccc(OC)cc2)cc1 | inactive |
| COC1=C(OC)C(=O)C(CCCCCCCCCCO)=C(C)C1=O | inactive |
| COC(C)=O | inactive |
| C/C=C/C=C/COC(=O)C(C)C | inactive |
